Bioassay records (PubChem BioAssay)
KB-3-1 tox: KB-3-1 parental cell cytotoxicity; KB-3-1 viability, CellTiter-Glo ATP luminescence, 72 h; actives 1.4% (n = 400,000); Potency, µM (series often up to 46.1 µM), most hits filed as cytotoxic; also: potency is read from the fitted curve at half-maximal effect; % is scaled to controls: 0 for no effect and ±100 for the full control effect; nearly all actives have a fitted effect of over 60% in size
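KB-3-1 cells, DMEM (no phenol red) + 10% FBS; compound by pin transfer, 72 h, 37 °C. Readout: CellTiter-Glo luminescence after 10 min. Data normalized, curve-fitted.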
KB-V1 cytotox: KB-V1 MDR subline cytotoxicity | KB-V1 MDR cells viability, CellTiter-Glo, 72 h | actives 3.4% (n = 400,000) | AID 1347076 | Potency, µM (top dose mostly 46.1 µM), most hits filed as cytotoxic; also: potency is read from the fitted curve at half-maximal effect; % is scaled to controls: 0 for no effect and ±100 for the full control effect; nearly all actives have a fitted effect of over 60% in size
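Drug-selected KB-V1 cells, grown in DMEM lacking phenol red with 10% FBS, receive compound titrations; after three days at 37 degrees C, surviving cell ATP is quantified by CellTiter-Glo luminescence and responses normalized and curve-fitted.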
hERG WT inh: blocks the wildtype human KCNH2 potassium channel | U2OS, BacMam KCNH2, thallium flux FluxOr; active compounds read low | activity change, % at 1.84 µM | actives 0.37% (n = 340,000);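 active = maximum activity change below -70%; inconclusive = maximum activity change between -70% and -50%; inactive = maximum activity change above -50%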; also: % is scaled to controls: 0 for no effect and ±100 for the full control effect
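U2OS cells transduced with wild-type KCNH2 virus are loaded with FluxOr dye for 45 min, and thallium flux is measured in kinetic reads before and after stimulation buffer. Rate constants are normalized to DMSO controls.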
SW480 rerep: induces DNA re-replication in SW480 colon adenocarcinoma cells; actives 1.8% (n = 340,000); Potency, µM (doses to about 46.1 µM), without a hit: at the top dose re-replication activation, usual class: activators; SW480 DNA re-replication, Hoechst DNA content imaging, 48 h; also: potency is read from the fitted curve at half-maximal effect; % of control where 0% means no effect; nearly all actives have a fitted effect of over 55% in size
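SW480 cells exposed to compounds for 48 hr at 37 C, 5% CO2, then Hoechst-stained 40 min. Nuclear DNA content imaged by fluorescence scanning (405 nm excitation, 500-530 nm emission); re-replication scored as increased high-intensity nuclei.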
MCF10A rereplic: induces DNA re-replication in MCF 10a normal breast cells. MCF 10A DNA re-replication, Hoechst nuclear intensity, 48 h. Potency, µM (series often up to 46.1 µM), for inactives: top-dose activity, positive = re-replication, actives largely listed as activators. actives 2.9% (n = 350,000); also: potency is read from the fitted curve at half-maximal effect; % of control where 0% means no effect; nearly all actives have a fitted effect of over 50% in size
KCNH2 3.1 inh: blocks the human KCNH2 3.1 channel isoform. AID 720553. actives 0.95% (n = 340,000). U2OS KCNH2 3.1, thallium flux FluxOr; active compounds read low. activity change, % (tested at about 1.8 µM);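 active = maximum activity change below -70%; inconclusive = maximum activity change from -70% to -50%; inactive = maximum activity change above -50%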;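 also: thallium influx rate constant from kinetic fluorescence after stimulation buffer; % is scaled to controls: 0 for no effect and ±100 for the full control effect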
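Channel expression came from 3.1 mutant virus (1.77 x 10^8 /mL) applied to suspended U2OS cells for 4 h. Flux was tracked with FluxOr dye plus Red40 quencher, and kinetic rate constants normalized to controls.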
Starred values were filed as active, the others as inactive; i = inactive; ? = inconclusive; / = no result shown. An excerpt weighted towards active compounds, which were near 7.6% of everything screened. Unless noted, calls follow the shape of the dose curve; as a rule, active = well fitted curve in the direction sought with a large enough effect; inconclusive = small, poorly fitted or top-dose-only effect, or another doubt; inactive = no such curve, though single readings can be large; an effect the other way counts as inactive or inconclusive.

SMILES	KB-3-1 tox	KB-V1 cytotox	hERG WT inh	SW480 rerep	MCF10A rereplic	KCNH2 3.1 inh
Cc1[nH]c2ccccc2c1/C=C/c1nc2ccccc2c(=O)n1-c1ccc([N+](=O)[O-])cc1	i	?	1	-4%	11%	7
O=C(NCc1cccs1)c1nc2c(nnn2Cc2ccccc2Cl)c(=O)[nH]1	5.8µM*	8.2µM*	2	?	?	1
CC(=O)NC(C(=O)N1CCC(c2nc3ccccc3s2)CC1)C(C)C (configuration not stated)	i	i	-1	-15%	-1%	-7
CCN1CCN(c2ccc(S(=O)(=O)N3CCCCC3)cc2NC(=O)c2ccc(F)cc2)CC1	i	i	4	?	7.3µM*	-11
COc1ccc(-c2csc(N)n2)cc1F	i	?	-123*	-53%	?	-10
COc1ccc2c(C)nc(Nc3nc(-c4ccccc4)cc(=O)[nH]3)nc2c1	4.6µM*	?	2	3.7µM*	4.6µM*	-12
CC(=O)NC(C(=O)c1ccccc1)C(=O)c1ccccc1	i	i	-3	0.52µM*	-73%	32
C#CC[N+](C)(C)CCCCCCCC	5.2µM*	i	6	-1%	11%	12
CCOc1ccc(CNC(=S)Nc2ccccc2)cc1Cl	i	i	-12	-2%	-8%	1
COc1ccc(/C=N/NC(=O)c2ccccc2)cc1CN1CCN(c2ccc(F)cc2)CC1	i	?	-108*	-5%	5%	-107*
Cc1ccc(NS(=O)(=O)c2ccc3c(c2)CCC(=O)N3)cc1Cl	i	i	/	/	/	/
C[C@H](CO)N1C[C@H](C)[C@H](CN(C)Cc2ccncc2)Oc2ccc(NC(=O)Nc3ccc(C(F)(F)F)cc3)cc2CC1=O	6.5µM*	i	-10	?	?	-17
O=C(c1ccc(S(=O)(=O)NCc2ccco2)cc1)N1CCCC(C(F)(F)F)C1 (configuration not stated)	i	?	18	6%	19%	5
COC(=O)c1cc(-c2ccc(OC)c(OC)c2)c2c(=O)[nH]c(=O)n(C)c2n1	i	i	0	29%	6.5µM*	-12
CCC(=O)NC(c1ccco1)c1cc(Cl)c2cccnc2c1O (configuration not stated)	?	?	9	2.6µM*	?	7
O=C(c1ccccc1)c1ccc(NCCCn2ccnc2)c([N+](=O)[O-])c1	?	5.2µM*	7	-5%	25%	-24
O=C(Nc1ccc(OC(F)F)cc1)c1nc(S(=O)(=O)Cc2ccccc2F)ncc1Cl	?	i	/	/	/	/
CCCCCC(O)(c1ccc(OCC)cc1)C(CN1CCOCC1)c1ccccc1 (configuration not stated)	?	?	4	26µM*	?	-4
CC(OC(=O)/C=C/c1ccc2ccccc2n1)C(=O)N(C)c1ccccc1 (configuration not stated)	?	?	-22	2%	-1%	-21
CC(OC(=O)CCC(=O)c1ccc(Cl)s1)C(=O)NC1(C#N)CCCCC1 (configuration not stated)	i	i	6	-6%	0%	-9
CC(C)C(=O)Nc1sc2c(c1-c1nc3ccccc3[nH]1)CCCC2	i	i	-8	2%	?	-10
CS(=O)(=O)C1=NSC2=NC(=O)/C(=C\c3ccc(-c4ccccc4)o3)C(=N)N21	/	/	/	-7%	2%	/
O=S(=O)(Nn1cnnc1)c1ccc(F)cc1	i	i	0	27%	2.3µM*	3
N#Cc1ccc(NC(=O)Nc2ccc(Cl)cc2)cc1	21µM*	?	2	2%	-2%	-6
COc1ccc(C(=O)Nc2ccc(C(=O)Nc3nccs3)cc2)cc1[N+](=O)[O-]	?	i	-93*	10µM*	-3%	?
c1cnc(Oc2ccc(-c3nnco3)cc2)cn1	i	i	-3	-3%	-1%	-15
